Screens deposited in PubChem by University of Kansas High Throughput Screening Laboratory.
Pf apPOL block – Pf-apPOL DNA polymerase inhibition | Recombinant Pf-apPOL, molecular beacon fluorescence, 1.5 h | inhibition, % at 10 µM | 210,000 compounds, 0.25% hits
mHTT CaM bind – disrupts binding of mutant huntingtin to calmodulin; P42858; AlphaScreen His-mHTT/GST-CaM binding, luminescence; inhibition, % at 15 µM; 190,000 compounds, 3.6% hits;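 also: 0% = both proteins with DMSO and 100% = one protein alone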
Numbers without * were called inactive; . = not tested or not shown; + = active, no number. A selection: hits, their analogues and other compounds. The true share with any hit is near 3.5%. Rule as the data show it: active = inhibition above about 50%; inactive = the rest.

SMILES	Pf apPOL block	mHTT CaM bind
O=C(CCSc1ccccc1)N1CCN(c2ccc(-c3ccccn3)nn2)CC1	1	100*
COc1ccccc1NC(=O)CSc1nnc2sc3ccccc3n12	-4	3
C=CCNC(=O)C1Cc2ccccc2N2CCN(c3cc(Cl)ccc3OC)CC12 (stereo unspecified)	1	55*
O=C(NC1CCN(Cc2ccccc2)CC1)c1cccn2c(=O)c3cc(Cl)ccc3nc12	-2	13
O=C(Nc1nnc(-c2ccno2)o1)c1ccc2c(c1)OCO2	40	96*
CCc1cc(-c2[nH]ncc2Oc2ccc(Cl)cc2)c(O)cc1O	0	100*
COc1ccc(C(=O)Oc2ccc3c(=O)c(-c4ccc(OC)c(OC)c4)coc3c2)cc1	0	-4
Cc1ccccc1OCC(=O)NCCCn1cccc1	-10	4
CCCN1CCN(c2ncc3c(n2)CCN(Cc2ccc(CC)cc2)C3)CC1	-4	16
CCCOC(=O)c1ccc(Oc2c(C(F)(F)F)oc3cc(OC(=O)N(C)C)ccc3c2=O)cc1	-7	3
Clc1ccc(C2C3=C(Nc4ncnn42)c2ccccc2CCC3)cc1 (stereo unspecified)	2	25
Cc1ccc(NC(=O)c2cc(Cl)c(Cl)cc2C(=O)O)cc1C	-3	1
Cc1ccn2c(NC(=O)C(C)(C)CCl)c(-c3ccccc3)nc2c1	4	9
CCOC(=O)c1ccccc1NC(=O)N1CCC2(CC1)Nc1ccccc1-n1cccc12	4	60*
Cc1ccc(C2CC(C(F)F)n3ncc(C(=O)Nc4cnn(Cc5ccccc5C)c4)c3N2)cc1 (stereo unspecified)	-3	56*
CC(C)(C)c1ccc(OCC(O)CN2CCCC2)c(C(C)(C)C)c1 (stereo unspecified)	2	33
COc1ccc(N2CC(c3nnc(NC(=O)Cc4cccs4)o3)CC2=O)cc1 (stereo unspecified)	-6	65*
COc1ccc(CN2COc3ccc4c(=O)c(-c5ccccc5)c(C)oc4c3C2)cc1	-9	12
COc1cc(NC(=O)N2CCn3cccc3C2Cc2ccccc2)cc(OC)c1 (stereo unspecified)	-6	27
CCOc1ccc(NC2=CC(=NS(=O)(=O)c3ccccc3)c3ccccc3C2=O)cc1	-5	66*
COc1ccc(OC)c(N2CCN(C(=O)CC(C)(C)C)C(C)C2=O)c1 (stereo unspecified)	-4	-4
Nc1cc(C2CCN(S(=O)(=O)Cc3ccccc3F)CC2)no1	1	14
O=S(=O)(N=C(Nc1ccccn1)c1ccc(Cl)cc1)c1ccc(Cl)cc1	0	1
COc1ccc(S(=O)(=O)NCCC2CCN(C(=O)c3ccccc3)CC2)cc1	1	28
Cc1ccc(NC(=O)C2CCCN(c3cnn(C)c(=O)c3)C2)cc1C (stereo unspecified)	-3	1
SMILES	Pf apPOL block	mHTT CaM bind
CN(Cc1ccsc1)C(=O)c1ccccc1F	-1	-4
COc1ccc(OC)c(C2=NOC(C(=O)N3CCc4ccccc4C3)C2)c1 (stereo unspecified)	-4	-7
CC(=O)c1c(-c2ccccc2)c2cc(Cl)ccc2[nH]c1=O	-4	32
CCC(=O)Nc1ccc(NC(=O)COc2cccc(C)c2)cc1	-3	-2
O=C1C=C2c3ccccc3CC3(CCCC3)N2C1=O	0	84*
O=C(NCCn1nc(-c2cccs2)ccc1=O)c1cc2ccccc2[nH]1	-17	-10
COc1ccccc1C(=O)O/N=C1\C=CC(=O)C=C1C	-1	+
CCOC(=O)Oc1cc2sc(=O)oc2cc1Br	-3	30
COc1ccccc1CNc1nc2ccncc2n(Cc2ccccc2)c1=O	-6	0
Nc1cc(=O)[nH]c(SCC(=O)Nc2cccc(C(F)(F)F)c2)n1	-4	-12
CC(C)CCNC(=O)C1(C)CCC(=O)N1Cc1ccccc1Cl (stereo unspecified)	-4	-5
CC1=NN(c2ccccc2)C(=O)/C1=C/c1ccc2c(c1)OCO2	4	8
Cc1ccc(-c2n[nH]c3c2CN(C(=O)c2ccoc2)CC3)cc1	-9	10
c1ccc(-c2nnc3n2C2(CCCC2)Cc2ccccc2-3)cc1	3	-2
Cc1cccc(-n2nc(C(C)C)c(C(=O)NC(C)C)c2C(C)C)c1	-1	5
O=c1c2ccccc2ncn1CCCCOc1ccccc1-c1ccccc1	-10	-24
CC1=C(C(=O)Nc2ccc(F)c(F)c2)C(c2ccccc2F)NC(=O)N1 (stereo unspecified)	-3	-1
CCOC(=O)c1oc2ccccc2c1NC(=O)C12CC3CC(CC(C3)C1)C2	0	-5
Nc1nc[nH]c(=O)c1[N+](=O)[O-]	-3	-6
COCCn1cc2c3c(cccc31)CN(C(=O)Cc1ccccc1Cl)CC2	-1	71*
COc1ccc(-c2csc(=Nc3ccc(Cl)cc3)n2CCCO)cc1F	0	76*
COc1cc(/C=C2/SC(=Nc3cc(C)cc(C)c3)NC2=O)cc([N+](=O)[O-])c1O	-1	54*
Cc1ccc2c(c1C)-n1cccc1C1(CCN(C(=O)Cc3ccccc3Cl)CC1)N2	-9	56*
Cc1ccc2cccc(NC(=O)C(F)(F)F)c2n1	1	28
COc1ccc(CNc2ccc(C)c(C)c2)c(OC)c1	-5	58*
SMILES	Pf apPOL block	mHTT CaM bind
COC(=O)c1cnc2nc(C)ccc2c1Nc1ccc(Cl)cc1C	1	85*
Cc1ccc(C2=NNC(C(O)C(O)C(O)C(C)O)S2)cc1 (stereo unspecified)	.	-2
CCNC(=O)C1Cc2ccccc2N2CCN(c3cc(Cl)ccc3OC)CC12 (stereo unspecified)	-1	22
Cc1nc(-c2ccccc2)sc1C(=O)N1CCC(CC(=O)NC2CCCCC2)CC1	-6	24
COc1ccc2nc(NC(=O)c3cc([N+](=O)[O-])ccc3Cl)sc2c1	-5	19
Cn1cnc2c1CN(C(=O)c1ccoc1)CC2	7	0
O=S(=O)(O)c1ccc(O)c2ncccc12	-5	100*
COc1ccccc1CN1CCc2nc(N3CCN(c4ncccn4)CC3)ncc2C1	5	100*
COc1ccccc1C1CC(c2ccccc2)Nc2nc(N)nn21 (stereo unspecified)	-1	-8
CC1(C)CC(=O)c2c(nn(-c3ccccc3)c2-c2ccc(O)cc2)C1	3	-9
O=C(Nc1c2c(nn1-c1cccc(Cl)c1)CSC2)c1cccc(Cl)c1	-6	-1
Brc1ccc2c(c1)c1c3n2CCNC3CCC1 (stereo unspecified)	2	75*
Cn1nc(C(=O)NCc2ccc(F)cc2)c2c1CCN(C(=O)c1ccc(Cl)cc1)C2	-13	-10
O=C1C(N2CCCC2)=C(N2CCN(S(=O)(=O)c3ccccc3)CC2)C(=O)c2ccccc21	-4	80*
Cc1ccc([C@H]2C[C@H](O)[C@@H](n3cc(-c4ccc(F)cc4)nn3)CN2C(=O)C2CCCCC2)cc1	0	74*
Cc1ccc(NC(=O)N2CCn3cccc3C2Cc2ccccc2)cc1F (stereo unspecified)	3	4
Cc1cccc(NC(c2cccc(C)n2)c2ccc3ccc(C)nc3c2O)n1 (stereo unspecified)	1	76*
